Laboratory results reported in the supplement of paper PMC12636033.
± gives the standard deviation of the averaged measurements. The full ranking holds about 33,000 sequences; the median of “E-score (rank enrichment, -0.5 to 0.5)” is about -0.0028, and the highest 2% start at about 0.23. The sample holds the highest values, similar sequences and a random draw of the others, so the mix is not that of the screen.

Tested on: 2Sb-muMax20 (muMax20 with two 1,3-bis(methyl)benzene Cys staples, A13C/A17C and Q88C/A92C, C-terminal Lys)
Assay: PBM 8-mer E-score (E-score (rank enrichment, -0.5 to 0.5)); higher = stronger preferential binding
Protocol: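 Protein binding microarray (universal PBM chip covering all 10-mers in fixed probe flanks) with chemically synthesized human Max(13-93) bHLH-LZ analogs (not full-length Max) bearing noncanonical residues (hArg, Tha, Aib, Nle at 65) and aromatic Cys staples. Read-out per 8-mer (and its reverse complement): E-score (rank-based enrichment, -0.5 to 0.5) and Z-score of median probe intensity.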

| Sequence | PBM 8-mer E-score |
| --- | --- |
| GCACACGA | -0.00209 ± 0.0015 |
| ACCGCCCC | 0.171 ± 0.074 |
| AAATGTGG | 0.114 ± 0.11 |
| GCATAATA | 0.195 ± 0.083 |
| ATAATCAG | 0.198 ± 0.028 |
| GGAGAGTA | -0.0215 ± 0.08 |
| AGTTAATA | 0.184 ± 0.015 |
| AGTATTAA | 0.206 ± 0.061 |
| ATGCATCG | 0.0238 ± 0.0075 |
| AATTAGTA | 0.281 ± 0.031 |
| AGAATTGG | 0.092 ± 0.037 |
| CCGTGCAC | 0.126 ± 0.009 |
| GCGTACCA | -0.0976 ± 0.0064 |
| CAATAAAC | 0.0373 ± 0.052 |
| CCAGTGGC | -0.0927 ± 0.044 |
| TGGGGTAA | 0.266 ± 0.033 |
| GATAACCA | 0.25 ± 0.0028 |
| ATATATAT | 0.00253 ± 0.052 |
| CAACCCCA | 0.294 ± 0.051 |
| AAAGCTGC | 0.108 ± 0.027 |
| ATATAACA | 0.126 ± 0.0091 |
| GGCTCAAA | -0.232 ± 0.0071 |

| Sequence | PBM 8-mer E-score |
| --- | --- |
| AACCTTGT | -0.108 ± 0.054 |
| GATTAAGA | 0.129 ± 0.0066 |
| CCGCCCGG | -0.235 ± 0.023 |
| GAAAACAA | 0.244 ± 0.069 |
| ATGTAATA | 0.236 ± 0.065 |
| GTAGACAC | 0.0487 ± 0.053 |
| GCCTGAGC | -0.218 ± 0.037 |
| GTAATTAC | 0.2036 ± 0.0011 |
| AATTGAAA | 0.272 ± 0.014 |
| ACTTGGGC | 0.0763 ± 0.039 |
| AGCATTAC | -0.0652 ± 0.011 |
| TGAATCAA | 0.0626 ± 0.026 |
| ATCGCTAC | -0.0426 ± 0.015 |
| AACGTGGG | 0.196 ± 0.0051 |
| GCAATTGC | 0.031 ± 0.021 |
| TAACATAA | 0.217 ± 0.058 |
| CATGATTA | 0.236 ± 0.035 |
| GCGGCGAC | -0.148 ± 0.0016 |
| GATTCCCA | -0.109 ± 0.031 |
| ATATGATG | 0.141 ± 0.0096 |
| CCCAATTC | 0.247 ± 0.0082 |
| GGGGGATA | 0.0584 ± 0.079 |

| Sequence | PBM 8-mer E-score |
| --- | --- |
| CAAAAACA | 0.00439 ± 0.066 |
| ATGAACTC | -0.04627 ± 0.0002 |
| CTCGAGCC | 0.0235 ± 0.047 |
| CTGTGCGC | 0.0257 ± 0.14 |
| CAGGAGTC | -0.0911 ± 0.039 |
| ATTCTTTG | 0.0288 ± 0.029 |
| CACGCGTC | 0.2 ± 0.0088 |
| TTATATAA | 0.241 ± 0.086 |
| GACTCTTA | 0.151 ± 0.032 |
| CTCTTTGA | -0.0279 ± 0.036 |
| CTGTCATC | 0.0122 ± 0.062 |
| AAAAGTAT | 0.083 ± 0.012 |
| CCCCTCCC | 0.297 ± 0.13 |
| TCCCCTCA | 0.247 ± 0.0079 |
| AATAACCG | 0.0384 ± 0.018 |
| ACATAGTA | 0.141 ± 0.013 |
| CTTGGGCA | 0.0256 ± 0.03 |
| CAGGACCA | -0.196 ± 0.036 |
| CCGCCCAA | -0.0271 ± 0.08 |
| TCCGAGCA | -0.1624 ± 0.00048 |
| CACTCCGG | -0.0338 ± 0.0072 |
| AACACGTC | 0.0373 ± 0.11 |

| Sequence | PBM 8-mer E-score |
| --- | --- |
| ATCCCCAC | 0.301 ± 0.04 |
| GTAAAGTA | 0.262 ± 0.032 |
| CAATTGCA | 0.241 ± 0.03 |
| AAGTTTAT | 0.263 ± 0.011 |
| AGTGGGCG | 0.237 ± 0.019 |
| AACAGAAA | 0.0674 ± 0.036 |
| CTAATTAA | 0.0454 ± 0.045 |
| ACATATGG | 0.15 ± 0.036 |
| CTTGGGGA | 0.269 ± 0.046 |
| AAGGCTAC | -0.168 ± 0.021 |
| CCACCCCC | -0.0738 ± 0.041 |
| AACCGATC | -0.0993 ± 0.0093 |
| GGTTCCAC | -0.0645 ± 0.035 |
| AACAATAA | 0.133 ± 0.017 |
| CTTAGTAC | 0.0932 ± 0.025 |
| TCGGGCAA | -0.0563 ± 0.02 |
| AACATGTG | 0.344 ± 0.044 |
| AATGCGTA | 0.192 ± 0.017 |
| ACTTTCTG | -0.0565 ± 0.016 |
| TCCCTTCA | 0.0279 ± 0.022 |
| ACTATACG | 0.156 ± 0.033 |
